From PubChem BioAssay AID2108 (National Center for Advancing Translational Sciences (NCATS), 2009)
Records with an inconclusive call do not appear. Activity calls are given as the source filed them. The call rests on the fitted dose curve; in most records, active means well fitted curve in the direction sought with a large enough effect; inconclusive means small, poorly fitted or top-dose-only effect, or effect the other way, or another doubt; inactive means no such curve, though single readings can be large or run the other way.

Each compound was assayed against Alpha-galactosidase A (Homo sapiens) (UniProt P06280) (assay: Confirmation of Inhibitors of Human alpha-Galactosidase Using Spleen Homogenate). Conditions: alpha-galactosidase enzyme activity; series mostly up to 56.2 µM.
Description: NIH Chemical Genomics Center [NCGC]
NIH Molecular Libraries Probe Production Centers Network [MLPCN]
Assay Submitter (PI): Wei Zheng
Alpha-galactosidase is a homodimeric glycoprotein that hydrolyzes the terminal alpha-galactosyl moieties from glycolipids and glycoproteins. Deficiency of this enzyme results in Fabry Disease with progressive accumulation of globotriaosylceramide and other glycosphingolipids in vascular endothelial cells that causes renal failure, myocardial infarction and stroke, and premature death in patients. It has been reported that the improper folding and trafficking of alpha-galactosidase resulting from genetic mutations may account for a significant number of Fabry patients. […] We optimized this alpha-galactosidase assay in 1536-well plate format for identification of novel small molecule inhibitors or activators with structures other than the sugar analogs in order to develop new pharmacological chaperones. In particular, this assay is directed towards discovering compounds active in more natural setting, tissue homogenate, that may have been missed by screens of the purified enzyme under more stringent conditions. This assay attempted to confirm hits from the primary screening.
NCGC Assay Protocol Summary:
This is a fluorogenic enzyme assay with 4-methylumbelliferyl-alpha-D-galactopyranoside as the substrate and human spleen homogenate containing alpha-galactosidase as the enzyme preparation. Upon hydrolysis of this fluorogenic substrate, the resulting product, 4-methylumbelliferone (which excites at 365 nm and emits at 440 nm) can be detected by a fluorescence plate reader. Data were normalized to the controls for basal activity (without enzyme) and 100% activity (with enzyme). The AC50 values were determined from concentration-response data modeled with the standard Hill equation.
Assay buffer: 50 mM citric acid (titrated with potassium phosphate to pH 5.0), 0.01% Tween-20 (pH 5.0 is an optimal condition for this enzyme assay)
1536-well assay protocol for the alpha-galactosidase from human spleen homogenate:
(1) Add 2 ul/well spleen homogenate (1 ug)
(2) Add 23 nL compounds in DMSO solution. The final titration was 0.5 nM to 58 uM.
(3) Add 2 ul of substrate (1 mM final)
(4) Incubate at 37C for 40 min
(5) Add 2 ul stop solution (1M NaOH and 1M Glycine mixture, pH 10)
(6) Detect the assay plate in a ViewLux plate reader (PerkinElmer) with Ex=365 nm and Em=440nm.
Keywords: Alpha-galactosidase, Fabry Disease, pharmacological chaperone, chaperone therapy, high throughput screening, alpha- galactosidase inhibitor, MLSMR, MLSCN, NIH Roadmap, qHTS and NCGC

Chain of Alpha-galactosidase A (Homo sapiens) (P06280 32-429 limits assumed): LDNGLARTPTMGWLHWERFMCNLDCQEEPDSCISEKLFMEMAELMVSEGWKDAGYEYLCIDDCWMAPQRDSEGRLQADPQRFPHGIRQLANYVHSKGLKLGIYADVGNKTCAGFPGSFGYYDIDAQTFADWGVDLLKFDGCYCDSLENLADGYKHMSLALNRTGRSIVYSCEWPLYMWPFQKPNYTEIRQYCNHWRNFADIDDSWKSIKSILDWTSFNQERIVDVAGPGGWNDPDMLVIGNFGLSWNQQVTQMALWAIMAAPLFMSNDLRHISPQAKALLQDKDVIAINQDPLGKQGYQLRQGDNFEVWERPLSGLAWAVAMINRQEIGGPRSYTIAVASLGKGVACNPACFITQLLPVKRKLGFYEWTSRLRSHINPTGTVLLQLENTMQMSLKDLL

outcome, inactive:
COCCNc1c(-c2ccc(O)cc2)nc2ccc(Cl)cn12
Cc1ccc(S(=O)(=O)N2CCN(C(=O)N(c3ccccc3)c3ccccc3)CC2)cc1
O=C(NC1=NCCS1)C1Cc2ccccc2CN1C(=O)c1ccccc1 (stereo not given)
CCN(CC)S(=O)(=O)c1ccc2c(c1)C(=NNc1ccccc1)c1cc(S(=O)(=O)N(CC)CC)ccc1-2
COc1cccc2cc(-c3nc(-c4ccc(C)cc4)c(C)s3)c(=O)oc12
O=C1NC[C@@H](Cc2cccc3ccccc23)N(CCc2cc(C(F)(F)F)cc(C(F)(F)F)c2)C1=O
CCCN1CNc2c(c(=O)[nH]c(=S)n2CCc2ccc(OC)c(OC)c2)C1
N#Cc1ccccc1S(=O)(=O)N1CCOCC1
COC(=O)c1ccc(C(=O)OC)c(NC(=S)N2CCOCC2)c1
O=C(CSc1n[nH]c(-c2ccccc2)n1)c1ccc(O)c(O)c1
CCOC(=O)c1c(-c2ccc(-c3ccccc3)cc2)csc1NC(=O)CCN1CCOCC1
CN(CCO)S(=O)(=O)c1ccc2c(c1)C(=NN)c1cc(S(=O)(=O)N(C)CCO)ccc1-2
O=c1oc2ccccc2cc1-c1csc(Cc2nc3c(s2)CCCC3)n1
O=C(Nc1cc(S(=O)(=O)N2CCOCC2)ccc1N1CCCC1)c1cc(=O)[nH]c2ccccc12
Cc1ccc(S(=O)(=O)NN2C(=O)/C(=C\c3ccc(Cl)cc3)SC2=S)cc1
CC1(C)CC(=O)c2cc(C(=O)NC3CCSC3=O)c(=O)n(-c3ccccc3)c2C1 (stereo not given)
O=C(O)c1cc(NCc2ccccc2)ccc1N1CCOCC1
Cc1ccccc1NC(=O)CC1c2ccccc2CC(C)(C)N1C (stereo not given)
Cc1cccc(S(=O)(=O)c2c(N)n(-c3ccccc3)c3nc4ccccc4nc23)c1
CCC1C(=O)NCCN1Cc1nc(-c2ccc(C)s2)oc1C (stereo not given)
O=C(COc1ccc2ccccc2c1)N1CCN(C(=O)c2ccco2)CC1
CC(C)Cn1c(SCC(=O)N2CCN(S(=O)(=O)c3ccccc3)CC2)nc2ccccc21
COC(=O)CSc1cc([N+](=O)[O-])ccc1NC(=O)OC
CC(=O)N1CCN(c2ccc(NCc3ccc(C)cc3)cc2)CC1
O=S(=O)(c1ccccc1Cl)N1CCOCC1
CC(=O)Nc1cccc2c1C(=O)NC2=O
Cc1sc(-c2cc3cc(Br)ccc3oc2=O)nc1-c1ccccc1
COc1ccccc1CCNC(=O)C1CCC(=O)N(C2CC2)C1 (stereo not given)
COc1ccc(C2=NNC(c3cc(Cl)cc4c3OCOC4)C2)c(O)c1 (stereo not given)
O=S(=O)(c1ccc(Cl)cc1)N1CCOCC1
Cc1ccc(S(=O)(=O)NC(=O)NN2CCCCCC2)cc1
CC1(C)CC(=O)c2cc(C(=O)NCc3ccco3)c(=O)n(-c3ccc(Cl)cc3)c2C1
O=c1oc2ccc3ccccc3c2cc1-c1nc2c(s1)CCc1ccccc1-2
Cc1ccc(-c2cc(C(=O)N3CCN(S(=O)(=O)c4ccc(Br)s4)CC3)[nH]n2)c(C)c1
Nc1ccc(Cc2ccc(N)c(O)c2)cc1O
COc1ccc(NS(=O)(=O)c2ccc(O)c(NC(=O)c3cc4c(C)nn(-c5ccc(F)cc5)c4s3)c2)cc1
O=S(=O)(c1ccccc1F)N1CCOCC1
CC1S/C(=N\N=C\c2cccc([N+](=O)[O-])c2)N(C(C)(C)C)C1=O (stereo not given)
CC(C)c1nc2cc(C(=O)N3CCNC(=O)C3c3cccc(F)c3)ccc2o1 (stereo not given)
CN(C)CC/C=C1/c2ccccc2Sc2c(O)cc(Cl)cc21
